# Hits are enriched below; roughly 5.2% of the tested compounds scored in any of these assays.
# NadD block: blocks S. aureus nicotinate mononucleotide adenylyltransferase; 360,000 compounds, 0.78% hits; inhibition, % at 20 µM; purified NadD enzyme, colorimetric absorbance read-out; in the data active = inhibition above about 26%
# esBAF inh: SWI/SNF esBAF complex inhibition; 350,000 compounds, 2% hits; reporter increase, % at 12.5 µM; AID 602393; mouse ES cells, Bmi1-luciferase knock-in reporter, 24 h; 100% = twice the neutral-well signal; in the data active = activation above about 40%;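 also: 0% = median of the plate's neutral control wells and 100% = double that signal; a rise in the Bmi1 reporter signal indicates esBAF inhibition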
# GRIN3A LBD mod: modulates the human NR3A ligand-binding domain. NR3A LBD differential scanning fluorimetry, Tm shift; 0% = protein alone, 100% = glycine-bound protein. Tm shift relative to glycine control, % at 25 µM. 340,000 compounds, 2.5% hits;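 active = melting temperature shift of at least 10% of the positive control shift, at one fixed dose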
# SMARCA2 act: increases SMARCA2 function in MMTV reporter cells; activation, % at 9.1 µM; 370,000 compounds, 1% hits; MG213 cells, MMTV-luciferase reporter, dexamethasone, overnight; AID 652017; in the data active = activation above about 7.8%;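 also: 0% = vehicle wells and 100% = reference activator wells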
# SKN-1 block: blocks SKN-1 activity in C. elegans; C. elegans VP596 Pgst-4::GFP/RFP ratio, acrylamide-induced, 24 h; 360,000 compounds, 0.49% hits; inhibition, % at 21.8 µM;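 active = interference check ratio from 0.5 to 1.5 plus GFP to RFP signal ratio inhibition reaching or exceeding a fixed threshold, cut at about 30% in these data, passing the limit was not always enough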
# Vif inh: HIV Vif inhibition | HEK293T cells, Vif self-association by quenched fluorescence, imaging, 24 h | inhibition, % at 7.49 µM | 340,000 compounds, 0.35% hits | AID 602346; in the data active = inhibition above about 50%, passing the limit was not always enough
# Active calls of the source: *; ? = inconclusive; . = no result given.
SMILES,NadD block,esBAF inh,GRIN3A LBD mod,SMARCA2 act,SKN-1 block,Vif inh
COc1ccc(NS(=O)(=O)c2cc([N+](=O)[O-])ccc2N/N=C/c2c(C)[nH]c3ccccc23)cc1,10.8,-9.3,28.4*,0.5,6.8,11.9
CSc1ccccc1OCc1cc(C(=O)NC(C)c2cnn(C)c2)no1 (stereo not given),-2.8,53.9*,-3.6,4.4,11.5,-5.1
COc1ccc(NC(=O)Nc2cc3oc4ccccc4c3cc2OC)cc1,2.0,.,13.1*,-2.6,2.6,-5.0
COc1ccc(NC(=O)N(C)C[C@H]2OCCCC[C@H](C)Oc3ccc(NC(=O)Nc4c(C)noc4C)cc3C(=O)N([C@@H](C)CO)C[C@@H]2C)cc1,.,-2.4,.,.,.,.
CCOC(=O)c1c(C)[nH]c(C(=O)OCc2ccccc2)c1C,-3.8,76.3*,-6.0,2.8,3.2,-11.0
Cc1ccc(CNC(=O)Cn2nnc(C(=O)Nc3cc(C)ccc3C)c2N)cc1,-0.3,6.2,14.8*,-0.8,6.1,-2.5
Clc1ccc(OCCn2cnc3ccccc32)c(Cl)c1,-5.8,70.6*,-39.7,2.6,18.8,-3.7
O=C(NC1CC1)c1cc2c(s1)-c1ccccc1OC2,5.4,45.1*,-1.2,0.4,-1.5,-15.1
CCC(C)(C)NC(=O)C1CCC(CNS(=O)(=O)c2cccc3nsnc23)CC1 (stereo not given),-7.2,-5.5,1.5,.,7.9,-3.2
COCC#Cc1ccc2c(c1)O[C@H](CN(C)Cc1ccccc1F)[C@@H](C)CN([C@@H](C)CO)S2(=O)=O,.,2.4,.,.,.,.
COc1ccc(/C=C/C(=O)NC(=S)Nc2ccc(Br)cn2)cc1,4.5,7.6,24.9*,2.7,4.4,1.0
COc1cc2c(cc1OC)CN(c1ccc3ccccc3n1)CC2,5.0,?,-0.9,5.2,26.2,12.7
CN1c2ccc(C#Cc3cccnc3)cc2[C@H]2[C@H](CCN2C(=O)c2cccnc2)[C@@H]1CO,.,12.9,.,.,.,.
C[C@@H]1CN([C@@H](C)CO)C(=O)c2cccc(NC(=O)Nc3ccccc3)c2O[C@@H]1CN(C)CC1CCCCC1,.,-0.7,.,.,.,.
O=[N+]([O-])c1cc(C(F)(F)F)cc([N+](=O)[O-])c1NCCNC(=S)Nc1cccc(F)c1,-0.6,-0.2,17.1*,-5.5,-5.9,-9.5
O=C(C[C@@H]1CC[C@H](NC(=O)Nc2ccc(C(F)(F)F)cc2)[C@H](CO)O1)NCc1cc(F)cc(F)c1,.,10.1,.,.,.,.
CO[C@H]1CN(C)C(=O)c2cc(NC(=O)C3CC3)ccc2OC[C@@H](C)N(C(=O)CN2CCOCC2)C[C@H]1C,.,-1.7,.,.,.,.
O=C(Nc1ccccc1)Nc1nnc(-c2cccs2)s1,6.8,.,22.0*,1.0,-1.9,-2.7
C[C@H]1CN([C@@H](C)CO)S(=O)(=O)c2ccc(C#Cc3ccc(F)cc3)cc2O[C@@H]1CN(C)C(=O)c1ccccn1,.,11.2,.,.,.,.
Cn1cccc1-c1cc(C(=O)N/N=C/c2ccc(Cl)cc2)[nH]n1,-0.5,-1.2,19.0*,-1.8,15.9,-3.5
C[C@H](CO)N1C[C@H](C)[C@@H](CN(C)Cc2ccncc2)Oc2cc(C#CC(C)(C)O)ccc2S1(=O)=O,.,8.3,.,.,.,.
O=C(Nc1ccccc1F)c1ccc2ncsc2c1,-7.0,56.5*,2.7,4.8,15.0,-4.0
O=C(C[C@H]1CC[C@H]2[C@@H](COC[C@H](O)CN2Cc2ccccc2F)O1)NC1CCC1,.,-2.0,.,.,.,.
COc1ccc(CCn2c(=N)c(C(=O)NCCN3CCOCC3)cc3c(=O)n4ccccc4nc32)cc1OC,-9.6,-1.4,14.8*,0.5,4.1,7.1
CN1c2ccc(-c3ccccc3F)cc2[C@@H]2[C@@H](CCN2C(=O)Cc2ccccn2)[C@@H]1CO,.,2.0,.,.,.,.
SMILES,NadD block,esBAF inh,GRIN3A LBD mod,SMARCA2 act,SKN-1 block,Vif inh
O=C(Nc1cccc(S(=O)(=O)NC2=NCCCCC2)c1)c1cc(-c2ccccc2)nc2ccccc12,17.2,5.1,-0.5,-2.0,12.8,2.2
CCCOC(=O)c1ccc(Oc2cn[nH]c2-c2ccc(O)cc2O)cc1,1.3,-1.4,34.2*,-5.1,-5.3,-6.6
COc1ccc(CN(C)C[C@@H]2OCCCC[C@@H](C)Oc3ccc(NS(=O)(=O)c4c(C)noc4C)cc3C(=O)N([C@H](C)CO)C[C@@H]2C)cc1,.,-1.5,.,.,.,.
CCOC(=O)Nc1ccc2c(COC(=O)CNS(=O)(=O)c3cccc(Br)c3)cc(=O)oc2c1,8.2,.,26.1*,-3.0,13.0,6.9
COc1ccc(C2CC(c3ccc(C(F)(F)F)cc3)=NN2c2ccc(S(N)(=O)=O)cc2)cc1 (stereo not given),28.3,1.2,107.3*,-5.4,14.8,20.3
CC(C)c1cn(CC[C@@H]2CC[C@H](N)[C@@H](CO)O2)nn1,.,-6.2,.,.,.,.
O=C(N/N=C/c1c[nH]c2ccc(Br)cc12)c1ccn(Cc2ccc(Cl)cc2)n1,21.7,.,18.2*,3.2,9.8,-8.0
Cc1ccc(-c2nc3ccccc3o2)cc1NC(=S)NC(=O)/C=C/c1ccco1,26.0,16.1,-23.1,0.0,-10.4,5.1
C[C@H](O)C#Cc1ccc([C@H]2[C@H]3CN(C(=O)c4ccncc4)CCCCN3[C@H]2CO)cc1,.,-4.5,.,.,.,.
O=C(Nc1nc2ccc(F)cc2s1)c1cccs1,-2.6,.,16.4*,-1.3,7.5,-3.4
C(=N\Nc1nc2ccccc2[nH]1)/c1cccs1,-2.1,67.5*,-7.0,2.3,-27.1,.
C[C@@H]1CN([C@H](C)CO)C(=O)c2cccc(NC(=O)C3CC3)c2O[C@H]1CN(C)Cc1ccc(-c2ccccc2)cc1,.,3.1,.,.,.,.
COc1cc2c(cc1NC(=O)c1cccc([N+](=O)[O-])c1C)oc1ccccc12,1.5,-3.9,20.5*,.,14.9,2.3
COc1ccc(C(=O)c2ccc(Cl)c([N+](=O)[O-])c2)cc1,-2.4,.,4.2,-1.7,-1.0,69.2*
COc1nccnc1NS(=O)(=O)c1ccc(N=Cc2c(C)[nH]n(-c3ccc(Cl)cc3)c2=O)cc1,.,.,.,0.6,.,.
CCOc1ccc(C(=O)NCC(=O)N2CCC3(CC2)NCCc2[nH]cnc23)cc1,-10.8,-5.1,2.0,0.9,7.6,0.7
COc1ccc(NC(=O)N(C)C[C@@H]2Oc3ccc(NS(=O)(=O)c4c(C)noc4C)cc3CC(=O)N([C@@H](C)CO)C[C@H]2C)cc1,.,-2.2,.,.,.,.
Cc1c(C(=O)N(CCO)Cc2ccccc2)oc2c(F)cccc12,-3.3,59.0*,0.7,6.4,12.6,-1.8
O=C1c2ccccc2NC(c2ccccc2)N1CCCN1CCOCC1 (stereo not given),1.7,3.1,-0.1,-2.0,11.8,4.0
CCSc1nsc(NC(=O)Nc2cccc(F)c2)n1,-7.5,-15.5,31.9*,-5.8,16.0,-23.9
O=C(Nc1ccc(F)cc1)N1C[C@@H]2[C@H](c3ccccc31)[C@H](CO)N2C(=O)Cc1ccccc1,.,12.6,.,.,.,.
O=C(Nc1ccc2ccccc2c1)c1ccc(NS(=O)(=O)c2ccc(Br)s2)cc1,23.1,.,20.9*,4.7,17.8,-20.2
C[C@@H]1CN([C@H](C)CO)S(=O)(=O)c2ccc(-c3cccc(F)c3)cc2O[C@@H]1CN(C)C,.,-1.1,.,.,.,.
CCS(=O)(=O)Nc1ccc2c(c1)C(=O)N(C)[C@@H]1CC[C@H](CC(=O)Nc3ccccc3)O[C@H]1CO2,.,-0.1,.,.,.,.

# Source: PubChem BioAssay (several laboratories)
